Measured values: ChEMBL document CHEMBL1157539, “Thousands of chemical starting points for antimalarial lead identification” (Nature, 2010)

tested on: Plasmodium falciparum; test: GSK_TCMDC: Inhibition of Plasmodium falciparum Dd2 in whole red blood cells, using parasite LDH activity as an index of growth. Test compounds present at 2uM; type: functional

Row | Compound | Inhibition [%]
1 | CC[C@H](C)CNC(=O)c1cncc(-c2ccc(CNCC3CNCCCO3)cc2)c1.O=C(O)C(F)(F)F (some centres undefined) | 0
2 | COc1cc(OC)cc(-c2nnc(Sc3ccc(C#N)c([N+](=O)[O-])c3)n2C)c1 | 77
3 | Cc1cccc2nc(-c3cccc(-c4cccc(CNCc5ccccc5)c4)c3)[nH]c12.O=C(O)C(F)(F)F | 56
4 | CCOC(=O)c1ccc(NC(=O)Nc2ccc(-c3cccc(-c4nc5cccc(C)c5[nH]4)c3)cc2)cc1 | 100
5 | O=c1cc(NCCCNC2CCCc3c2ccc2ccccc32)[nH]c2ccccc12 (centres undefined) | 30
6 | Cc1[nH]c(C)c(-c2cc3ccccc3o2)c(=O)c1Cl | 13
7 | Cc1cccc(CN2CCCC3(CCN(Cc4ccccc4O)C3)C2)c1 (centres undefined) | 76
8 | COc1ccc(CNC(=O)NC2CCN(c3ccnc(Nc4ccc(OC)cc4)n3)C2)cc1 (centres undefined) | 80
9 | Cc1cc(N[C@@H](CC(C)C)C(=O)Nc2ccccc2)nc(Nc2ccccc2)n1.O=C(O)C(F)(F)F | 93
10 | Cc1ccc(C(=O)NCC2CCN(c3ccc(C(F)(F)F)cc3NC(=O)c3ccco3)CC2)cn1 | 73
11 | CCn1c(-c2ccccc2)cc2nnc3ccccc3c21 | 87
12 | NC1=Nc2ccc(Cl)cc2C1(O)c1ccccc1 (centres undefined) | 51
13 | COc1ccc(-c2ccc(NC(=O)c3cccs3)cc2)cc1CN1CCCN(C)CC1.O=C(O)C(F)(F)F | 30
14 | O=C(Nc1ccc(Cn2ncc(N3CCCNCC3)c(Cl)c2=O)cc1)Nc1cccc(Oc2ccccc2)c1.O=C(O)C(F)(F)F | 41
15 | CC(C)(C)c1ccc(CN2CCCCC(NC(=O)c3cc(-c4ccccc4Cl)cs3)C2)cc1.O=C(O)C(F)(F)F (centres undefined) | 98
16 | O=C(Nc1ccccc1O)C1CCN(c2ncnc3cc(-c4ccc(F)cc4)sc23)CC1 | 94
17 | CCCc1cc(Cc2cnc(N)nc2N)cc(CCC)c1OCCCCCC(=O)OCC | 0
18 | Cc1cccc(-c2nn(-c3ccccc3)c3[nH]c(=O)c(CNC4CCCC4)cc23)c1 | 97
19 | N#Cc1ccc(-c2ccc(C(=O)NCCCCN3CCC(c4cn(CCCO)c5ccccc45)CC3)cc2)cc1 | 56
20 | CCC(C)NS(=O)(=O)c1ccc2nc(Nc3ccc(C)c(Cl)c3)n([C@H](C)C(C)(C)C)c2c1 (some centres undefined) | 100
21 | NCc1ccc(CNCc2cccc(-c3cccc(-c4nc5ccccc5[nH]4)c3)c2)cc1.O=C(O)C(F)(F)F | 11
22 | N#Cc1cnc2cc(-c3cnc(CNCCN4CCOCC4)s3)ccc2c1Nc1ccc(Oc2ccccc2)cc1 | 83
23 | CCN(CCCN1CCCCC1)c1cc(C)nc(Nc2cc(C)ccc2C)n1.O=C(O)C(F)(F)F | 42
24 | COc1cc2nc(NCCn3cccn3)nc(NCCc3ccccc3)c2cc1OC | 100
25 | CC1CCN(Cc2c(O)ccc3c(O)c(-c4nc5ccccc5s4)c(=N)oc23)CC1 | 99
26 | CCCNCc1ccc(-c2ccc(CN(Cc3ccc4c(c3)OCO4)C(=O)Cc3cccnc3)cc2)nc1.O=C(O)C(F)(F)F | 53
27 | COc1cc(N(Cc2ccccc2C)S(=O)(=O)Cc2ccccc2[N+](=O)[O-])c(OC)cc1Cl | 44
28 | CCCC(C)Nc1nc(C)cc(N[C@@H](CC(C)C)C(=O)Nc2ccc(OC)cc2)n1.O=C(O)C(F)(F)F (some centres undefined) | 68
29 | CCOC(=O)NC1=NC(C)(C)N(OCc2ccc(Cl)c(Cl)c2)C(NC(=O)OCC)=N1 | 4
